# Tests used:
# Test in all cases: PBM; 200 nM protein, PBS
# Settings in all cases: dsDNA, one strand shown
# [1] = target: HESX1 (Homo sapiens, UniProt Q9UBX0 95-180, R165K)
# [2] = target: SHOX (Homo sapiens, UniProt O15266 103-189)
# [3] = target: ALX4 (Homo sapiens, UniProt Q9H161 200-286, Q225E)
# [4] = target: HESX1 (Homo sapiens, UniProt Q9UBX0 95-180)
# [5] = target: MSX2 (Homo sapiens, UniProt P35548 130-214, R199I)
# [6] = target: ALX1 (Homo sapiens, UniProt Q15699 118-204, L144V)
# [7] = target: ALX3 (Homo sapiens, UniProt O95076 139-225, N203Q)
# [8] = target: SHOX (Homo sapiens, UniProt O15266 103-189, R173C)
# [9] = target: ALX1 (Homo sapiens, UniProt Q15699 118-204, L144R)
# [10] = target: ALX3 (Homo sapiens, UniProt O95076 139-225)
# [11] = target: PROP1 (Homo sapiens, UniProt O75360 56-141)
# [12] = target: HESX1 (Homo sapiens, UniProt Q9UBX0 95-180, R109Q)
# [13] = target: PROP1 (Homo sapiens, UniProt O75360 56-141, R99H)
# [14] = target: ALX3 (Homo sapiens, UniProt O95076 139-225, L168Q)
# [15] = target: HESX1 (Homo sapiens, UniProt Q9UBX0 95-180, P111T)
# [16] = target: ALX3 (Homo sapiens, UniProt O95076 139-225, L168V)
# [17] = target: PROP1 (Homo sapiens, UniProt O75360 56-141, F88S)
# [18] = target: HESX1 (Homo sapiens, UniProt Q9UBX0 95-180, F115L)
# [19] = target: ALX1 (Homo sapiens, UniProt Q15699 118-204)
# [20] = target: ALX3 (Homo sapiens, UniProt O95076 139-225, N203S)
# ALX3 (Homo sapiens, UniProt O95076 139-225, N203S), sequence (O95076 139-225 N203S): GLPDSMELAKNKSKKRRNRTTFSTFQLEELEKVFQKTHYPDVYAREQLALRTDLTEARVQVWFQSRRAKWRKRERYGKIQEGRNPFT
# HESX1 (Homo sapiens, UniProt Q9UBX0 95-180), sequence (Q9UBX0 95-180): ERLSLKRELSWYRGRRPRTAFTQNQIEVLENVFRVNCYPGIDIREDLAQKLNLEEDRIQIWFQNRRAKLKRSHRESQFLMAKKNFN
# HESX1 (Homo sapiens, UniProt Q9UBX0 95-180, R165K), sequence (Q9UBX0 95-180 R165K): as the sequence (Q9UBX0 95-180) above, with R71K counted along it
# ALX3 (Homo sapiens, UniProt O95076 139-225, L168Q), sequence (O95076 139-225 L168Q): as the sequence (O95076 139-225 N203S) above, with L30Q, S65N counted along it
# ALX1 (Homo sapiens, UniProt Q15699 118-204), sequence (Q15699 118-204): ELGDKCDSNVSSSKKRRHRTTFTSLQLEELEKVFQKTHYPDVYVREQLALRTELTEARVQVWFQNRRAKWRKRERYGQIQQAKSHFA
# PROP1 (Homo sapiens, UniProt O75360 56-141, F88S), sequence (O75360 56-141 F88S): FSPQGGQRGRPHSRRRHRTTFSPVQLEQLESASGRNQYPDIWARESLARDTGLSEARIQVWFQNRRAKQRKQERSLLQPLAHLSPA
# MSX2, sequence (P35548 130-214 R199I): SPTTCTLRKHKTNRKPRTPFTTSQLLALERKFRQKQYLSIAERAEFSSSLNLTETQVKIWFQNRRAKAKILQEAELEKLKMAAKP
# ALX1 (Homo sapiens, UniProt Q15699 118-204, L144V), sequence (Q15699 118-204 L144V): as the sequence (Q15699 118-204) above, with L27V counted along it
# ALX1 (Homo sapiens, UniProt Q15699 118-204, L144R), sequence (Q15699 118-204 L144R): as the sequence (Q15699 118-204) above, with L27R counted along it
# ALX3 (Homo sapiens, UniProt O95076 139-225, N203Q), sequence (O95076 139-225 N203Q): as the sequence (O95076 139-225 N203S) above, with S65Q counted along it
# HESX1 (Homo sapiens, UniProt Q9UBX0 95-180, P111T), sequence (Q9UBX0 95-180 P111T): as the sequence (Q9UBX0 95-180) above, with P17T counted along it
# ALX4, sequence (Q9H161 200-286 Q225E): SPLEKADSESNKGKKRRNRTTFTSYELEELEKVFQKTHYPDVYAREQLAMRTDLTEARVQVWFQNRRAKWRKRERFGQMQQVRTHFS
# ALX3 (Homo sapiens, UniProt O95076 139-225, L168V), sequence (O95076 139-225 L168V): as the sequence (O95076 139-225 N203S) above, with L30V, S65N counted along it
# SHOX (Homo sapiens, UniProt O15266 103-189), sequence (O15266 103-189): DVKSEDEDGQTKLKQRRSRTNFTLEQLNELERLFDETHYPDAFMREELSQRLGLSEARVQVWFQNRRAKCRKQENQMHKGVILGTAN
# PROP1 (Homo sapiens, UniProt O75360 56-141), sequence (O75360 56-141): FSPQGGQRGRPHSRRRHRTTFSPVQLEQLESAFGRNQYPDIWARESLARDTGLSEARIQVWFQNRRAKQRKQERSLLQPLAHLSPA
# PROP1 (Homo sapiens, UniProt O75360 56-141, R99H), sequence (O75360 56-141 R99H): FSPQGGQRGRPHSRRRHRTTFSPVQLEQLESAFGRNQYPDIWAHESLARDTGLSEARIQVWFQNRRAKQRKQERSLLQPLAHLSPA
# HESX1 (Homo sapiens, UniProt Q9UBX0 95-180, F115L), sequence (Q9UBX0 95-180 F115L): as the sequence (Q9UBX0 95-180) above, with F21L counted along it
# HESX1 (Homo sapiens, UniProt Q9UBX0 95-180, R109Q), sequence (Q9UBX0 95-180 R109Q): as the sequence (Q9UBX0 95-180) above, with R15Q counted along it
# SHOX (Homo sapiens, UniProt O15266 103-189, R173C), sequence (O15266 103-189 R173C): as the sequence (O15266 103-189) above, with R71C counted along it
# ALX3 (Homo sapiens, UniProt O95076 139-225), sequence (O95076 139-225): as the sequence (O95076 139-225 N203S) above, with S65N counted along it
Sequence,binding signal [1],binding signal [2],binding signal [3],binding signal [4],binding signal [5],binding signal [6],binding signal [7],binding signal [8],binding signal [9],binding signal [10],binding signal [11],binding signal [12],binding signal [13],binding signal [14],binding signal [15],binding signal [16],binding signal [17],binding signal [18],binding signal [19],binding signal [20]
AATTAGTA,"11.7 upbm affinity estimate (log intensity, higher = more binding, comparable within an allelic series)","11.6 upbm affinity estimate (log intensity, higher = more binding, comparable within an allelic series)","12.9 upbm affinity estimate (log intensity, higher = more binding, comparable within an allelic series)","11.7 upbm affinity estimate (log intensity, higher = more binding, comparable within an allelic series)","12.3 upbm affinity estimate (log intensity, higher = more binding, comparable within an allelic series)","11.7 upbm affinity estimate (log intensity, higher = more binding, comparable within an allelic series)","8.49 upbm affinity estimate (log intensity, higher = more binding, comparable within an allelic series)","9.25 upbm affinity estimate (log intensity, higher = more binding, comparable within an allelic series)","11.2 upbm affinity estimate (log intensity, higher = more binding, comparable within an allelic series)","12.3 upbm affinity estimate (log intensity, higher = more binding, comparable within an allelic series)","11 upbm affinity estimate (log intensity, higher = more binding, comparable within an allelic series)","9.01 upbm affinity estimate (log intensity, higher = more binding, comparable within an allelic series)","11 upbm affinity estimate (log intensity, higher = more binding, comparable within an allelic series)","10.4 upbm affinity estimate (log intensity, higher = more binding, comparable within an allelic series)","10.5 upbm affinity estimate (log intensity, higher = more binding, comparable within an allelic series)","9.94 upbm affinity estimate (log intensity, higher = more binding, comparable within an allelic series)","7.8 upbm affinity estimate (log intensity, higher = more binding, comparable within an allelic series)","7.68 upbm affinity estimate (log intensity, higher = more binding, comparable within an allelic series)","12.3 upbm affinity estimate (log intensity, higher = more binding, comparable within an allelic series)","8.57 upbm affinity estimate (log intensity, higher = more binding, comparable within an allelic series)"
CCAATTAG,"13.5 upbm affinity estimate (log intensity, higher = more binding, comparable within an allelic series)","12.8 upbm affinity estimate (log intensity, higher = more binding, comparable within an allelic series)","13.6 upbm affinity estimate (log intensity, higher = more binding, comparable within an allelic series)","13.4 upbm affinity estimate (log intensity, higher = more binding, comparable within an allelic series)","13.1 upbm affinity estimate (log intensity, higher = more binding, comparable within an allelic series)","12 upbm affinity estimate (log intensity, higher = more binding, comparable within an allelic series)","8.31 upbm affinity estimate (log intensity, higher = more binding, comparable within an allelic series)","10.3 upbm affinity estimate (log intensity, higher = more binding, comparable within an allelic series)","11.7 upbm affinity estimate (log intensity, higher = more binding, comparable within an allelic series)","12.7 upbm affinity estimate (log intensity, higher = more binding, comparable within an allelic series)","11.9 upbm affinity estimate (log intensity, higher = more binding, comparable within an allelic series)","10.5 upbm affinity estimate (log intensity, higher = more binding, comparable within an allelic series)","12.1 upbm affinity estimate (log intensity, higher = more binding, comparable within an allelic series)","10.9 upbm affinity estimate (log intensity, higher = more binding, comparable within an allelic series)","12.2 upbm affinity estimate (log intensity, higher = more binding, comparable within an allelic series)","10.4 upbm affinity estimate (log intensity, higher = more binding, comparable within an allelic series)","7.63 upbm affinity estimate (log intensity, higher = more binding, comparable within an allelic series)","8.12 upbm affinity estimate (log intensity, higher = more binding, comparable within an allelic series)","12.7 upbm affinity estimate (log intensity, higher = more binding, comparable within an allelic series)","8.47 upbm affinity estimate (log intensity, higher = more binding, comparable within an allelic series)"
GCCAATTA,"13.5 upbm affinity estimate (log intensity, higher = more binding, comparable within an allelic series)","12.5 upbm affinity estimate (log intensity, higher = more binding, comparable within an allelic series)","13.6 upbm affinity estimate (log intensity, higher = more binding, comparable within an allelic series)","13.3 upbm affinity estimate (log intensity, higher = more binding, comparable within an allelic series)","13 upbm affinity estimate (log intensity, higher = more binding, comparable within an allelic series)","11.9 upbm affinity estimate (log intensity, higher = more binding, comparable within an allelic series)","8.33 upbm affinity estimate (log intensity, higher = more binding, comparable within an allelic series)","9.95 upbm affinity estimate (log intensity, higher = more binding, comparable within an allelic series)","11.7 upbm affinity estimate (log intensity, higher = more binding, comparable within an allelic series)","12.6 upbm affinity estimate (log intensity, higher = more binding, comparable within an allelic series)","11.6 upbm affinity estimate (log intensity, higher = more binding, comparable within an allelic series)","10.3 upbm affinity estimate (log intensity, higher = more binding, comparable within an allelic series)","11.9 upbm affinity estimate (log intensity, higher = more binding, comparable within an allelic series)","10.9 upbm affinity estimate (log intensity, higher = more binding, comparable within an allelic series)","12.1 upbm affinity estimate (log intensity, higher = more binding, comparable within an allelic series)","10.4 upbm affinity estimate (log intensity, higher = more binding, comparable within an allelic series)","7.64 upbm affinity estimate (log intensity, higher = more binding, comparable within an allelic series)","7.99 upbm affinity estimate (log intensity, higher = more binding, comparable within an allelic series)","12.6 upbm affinity estimate (log intensity, higher = more binding, comparable within an allelic series)","8.5 upbm affinity estimate (log intensity, higher = more binding, comparable within an allelic series)"
CCAATTAC,"12.8 upbm affinity estimate (log intensity, higher = more binding, comparable within an allelic series)","12.2 upbm affinity estimate (log intensity, higher = more binding, comparable within an allelic series)","13.1 upbm affinity estimate (log intensity, higher = more binding, comparable within an allelic series)","12.9 upbm affinity estimate (log intensity, higher = more binding, comparable within an allelic series)","12.8 upbm affinity estimate (log intensity, higher = more binding, comparable within an allelic series)","11.8 upbm affinity estimate (log intensity, higher = more binding, comparable within an allelic series)","8.39 upbm affinity estimate (log intensity, higher = more binding, comparable within an allelic series)","9.4 upbm affinity estimate (log intensity, higher = more binding, comparable within an allelic series)","11.4 upbm affinity estimate (log intensity, higher = more binding, comparable within an allelic series)","12.5 upbm affinity estimate (log intensity, higher = more binding, comparable within an allelic series)","11.5 upbm affinity estimate (log intensity, higher = more binding, comparable within an allelic series)","9.36 upbm affinity estimate (log intensity, higher = more binding, comparable within an allelic series)","11.7 upbm affinity estimate (log intensity, higher = more binding, comparable within an allelic series)","10.6 upbm affinity estimate (log intensity, higher = more binding, comparable within an allelic series)","11.3 upbm affinity estimate (log intensity, higher = more binding, comparable within an allelic series)","9.97 upbm affinity estimate (log intensity, higher = more binding, comparable within an allelic series)","7.57 upbm affinity estimate (log intensity, higher = more binding, comparable within an allelic series)","7.75 upbm affinity estimate (log intensity, higher = more binding, comparable within an allelic series)","12.5 upbm affinity estimate (log intensity, higher = more binding, comparable within an allelic series)","8.51 upbm affinity estimate (log intensity, higher = more binding, comparable within an allelic series)"
AATTAAAT,"11.5 upbm affinity estimate (log intensity, higher = more binding, comparable within an allelic series)","11.5 upbm affinity estimate (log intensity, higher = more binding, comparable within an allelic series)","13.1 upbm affinity estimate (log intensity, higher = more binding, comparable within an allelic series)","11.6 upbm affinity estimate (log intensity, higher = more binding, comparable within an allelic series)","12.4 upbm affinity estimate (log intensity, higher = more binding, comparable within an allelic series)","11.5 upbm affinity estimate (log intensity, higher = more binding, comparable within an allelic series)","8.52 upbm affinity estimate (log intensity, higher = more binding, comparable within an allelic series)","9.35 upbm affinity estimate (log intensity, higher = more binding, comparable within an allelic series)","11.3 upbm affinity estimate (log intensity, higher = more binding, comparable within an allelic series)","12.5 upbm affinity estimate (log intensity, higher = more binding, comparable within an allelic series)","11.6 upbm affinity estimate (log intensity, higher = more binding, comparable within an allelic series)","8.88 upbm affinity estimate (log intensity, higher = more binding, comparable within an allelic series)","11.4 upbm affinity estimate (log intensity, higher = more binding, comparable within an allelic series)","10.5 upbm affinity estimate (log intensity, higher = more binding, comparable within an allelic series)","10.3 upbm affinity estimate (log intensity, higher = more binding, comparable within an allelic series)","10.2 upbm affinity estimate (log intensity, higher = more binding, comparable within an allelic series)","7.81 upbm affinity estimate (log intensity, higher = more binding, comparable within an allelic series)","7.97 upbm affinity estimate (log intensity, higher = more binding, comparable within an allelic series)","12.2 upbm affinity estimate (log intensity, higher = more binding, comparable within an allelic series)","8.68 upbm affinity estimate (log intensity, higher = more binding, comparable within an allelic series)"
AATTAAGA,"11.6 upbm affinity estimate (log intensity, higher = more binding, comparable within an allelic series)","11.7 upbm affinity estimate (log intensity, higher = more binding, comparable within an allelic series)","12.8 upbm affinity estimate (log intensity, higher = more binding, comparable within an allelic series)","11.6 upbm affinity estimate (log intensity, higher = more binding, comparable within an allelic series)",,"11.7 upbm affinity estimate (log intensity, higher = more binding, comparable within an allelic series)","8.44 upbm affinity estimate (log intensity, higher = more binding, comparable within an allelic series)","9.59 upbm affinity estimate (log intensity, higher = more binding, comparable within an allelic series)","11.3 upbm affinity estimate (log intensity, higher = more binding, comparable within an allelic series)","12.4 upbm affinity estimate (log intensity, higher = more binding, comparable within an allelic series)","11.2 upbm affinity estimate (log intensity, higher = more binding, comparable within an allelic series)","9.03 upbm affinity estimate (log intensity, higher = more binding, comparable within an allelic series)","10.9 upbm affinity estimate (log intensity, higher = more binding, comparable within an allelic series)","10.4 upbm affinity estimate (log intensity, higher = more binding, comparable within an allelic series)","10.5 upbm affinity estimate (log intensity, higher = more binding, comparable within an allelic series)","9.95 upbm affinity estimate (log intensity, higher = more binding, comparable within an allelic series)","7.71 upbm affinity estimate (log intensity, higher = more binding, comparable within an allelic series)","7.79 upbm affinity estimate (log intensity, higher = more binding, comparable within an allelic series)","12.1 upbm affinity estimate (log intensity, higher = more binding, comparable within an allelic series)","8.55 upbm affinity estimate (log intensity, higher = more binding, comparable within an allelic series)"
AACTAATT,"11.5 upbm affinity estimate (log intensity, higher = more binding, comparable within an allelic series)","11.5 upbm affinity estimate (log intensity, higher = more binding, comparable within an allelic series)","12.7 upbm affinity estimate (log intensity, higher = more binding, comparable within an allelic series)","11.5 upbm affinity estimate (log intensity, higher = more binding, comparable within an allelic series)","12.2 upbm affinity estimate (log intensity, higher = more binding, comparable within an allelic series)","11.5 upbm affinity estimate (log intensity, higher = more binding, comparable within an allelic series)","8.44 upbm affinity estimate (log intensity, higher = more binding, comparable within an allelic series)","9.12 upbm affinity estimate (log intensity, higher = more binding, comparable within an allelic series)","11.2 upbm affinity estimate (log intensity, higher = more binding, comparable within an allelic series)","12.4 upbm affinity estimate (log intensity, higher = more binding, comparable within an allelic series)","11.2 upbm affinity estimate (log intensity, higher = more binding, comparable within an allelic series)","8.89 upbm affinity estimate (log intensity, higher = more binding, comparable within an allelic series)","11.1 upbm affinity estimate (log intensity, higher = more binding, comparable within an allelic series)","10.3 upbm affinity estimate (log intensity, higher = more binding, comparable within an allelic series)","10.3 upbm affinity estimate (log intensity, higher = more binding, comparable within an allelic series)","9.88 upbm affinity estimate (log intensity, higher = more binding, comparable within an allelic series)","7.84 upbm affinity estimate (log intensity, higher = more binding, comparable within an allelic series)","7.81 upbm affinity estimate (log intensity, higher = more binding, comparable within an allelic series)","12.3 upbm affinity estimate (log intensity, higher = more binding, comparable within an allelic series)","8.58 upbm affinity estimate (log intensity, higher = more binding, comparable within an allelic series)"

# Source: article PMC11006913
